# Data published in PubChem BioAssay AID430 (Sanford-Burnham Center for Chemical Genomics, 2006).
# About 1,100 (1.7%) of roughly 63,000 compounds were called active. Only a selection was taken, and actives are over-represented in it overall. Results with a measured potency or affinity are listed apart. Values without a mark were called inactive. No stated cut-off is given here; in the data, active means cytotoxicity above about 50%; inactive means the rest.
# Assay: cytotoxicity in HPDE-C7 cells, cell-based, fluorescence, HTS (AID 430);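 further: cells exposed to compound for 48 hours before viability readout; 0% = vehicle and 100% = reference cytotoxic drug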
# Settings: HPDE-C7 pancreatic duct cells viability, at 10 µM, active compounds read high
row,SMILES,cytotoxicity
1,Cn1c(CSc2ccccc2)c(C#N)c2ccccc21,-6.2%
2,CCOc1cc(NC(=O)c2ccco2)c(OCC)cc1NC(=O)Cc1ccc(OC)c(OC)c1,-12%
3,Cc1cc(C)c2nc(-c3ccccn3)cc(C(=O)Nc3cc(C)on3)c2c1,6.6%
4,O=C(O)c1cc(C(=O)O)c(-c2ccccc2)c(C(=O)O)c1,-22.6%
5,CCOc1ccc(S(=O)(=O)Nc2cc(Cl)ccc2O)cc1,67.2% (active)
6,Cc1ccc(C(=O)CSC2=C(C#N)C(c3ccco3)C3=C(CC(C)(C)CC3=O)N2)cc1 (stereo not drawn),7.1%
7,COc1cc(C2C(C#N)=C(C)NC3=C2C(=O)CC(C)(C)C3)ccc1O (stereo not drawn),-9.2%
8,C=COC(=O)CSc1nc(-c2cccs2)ccc1C#N,26.7%
9,COCCn1c(C(C)C)nc2oc3ccccc3c(=O)c2c1=O,-9.4%
10,Cc1cc(C)n(-c2nncc(-c3ccccc3)n2)n1,0.6%
11,COc1ccccc1-n1c(=O)oc2ccc(Cl)cc2c1=O,59.7% (active)
12,Cc1cc(N2CCOCC2)n2nc(-c3cccc(F)c3)cc2n1,-16.6%
13,O=C1CSC(c2ccccc2F)N1c1cc(Cl)ccc1O (stereo not drawn),9.2%
14,CCOC(=O)COc1ccc(S(=O)(=O)NCCC2=CCCCC2)cc1,50.3% (active)
15,CNC(=O)/C(=N\O)c1ccccc1,-14.1%
16,CCn1nc(NC(=O)c2ccncc2)c2cc3ccc(C)cc3nc21,-0.2%
17,Cc1nc2c3c(-c4ccccc4)c(-c4ccccc4)oc3ncn2n1,-9.4%
18,Cc1cc(C)c2[nH]c(=O)c(CN(Cc3ccc4c(c3)OCO4)Cc3nnnn3C3CCCC3)cc2c1,14.9%
19,CC(=O)Nc1ccc(S(=O)(=O)N2CCSC2c2ccccc2Cl)cc1 (stereo not drawn),3.4%
20,CCCCCn1c(N(C)Cc2ccccc2)nc2c1c(=O)[nH]c(=O)n2C,-0.6%
21,COc1ccc(CNC(=O)C2CC(c3cccc(OC)c3)=NO2)cc1 (stereo not drawn),36%
22,c1coc(C2Nc3cccc4cccc(c34)N2)c1,4.2%
23,O=C(c1ccco1)N1CCN(C(c2ccccc2)c2nnnn2Cc2cccs2)CC1 (stereo not drawn),7.3%
24,COc1cc(NS(=O)(=O)c2cc(C)ccc2OC)c(OC)cc1Cl,-0.5%

row,SMILES,cytotoxicity
1,O=C(Nc1nc2ccccc2n1CCOc1ccccc1)c1ccco1,-12.8%
2,O=C(Nc1ccccc1Cl)N1CCN(c2ccc3nnc(-c4ccc(F)cc4)n3n2)CC1,17.7%
3,CC(C)Cn1c(CN(C)Cc2ccccc2)nc2c1c(=O)n(C)c(=O)n2C,-6.6%
4,COCCNC(=O)c1c(N)n(/N=C/c2cccs2)c2nc3ccccc3nc12,42.8%
5,NC1=NC2(CCCCC2)n2c(nc3ccccc32)N1,11.9%
6,Cc1nn(C)cc1C1C2=C(CC(C)(C)CC2=O)OC2=C1C(=O)CC(C)(C)C2,-12.3%
7,COc1ccc(C2C3=C(Nc4ncnn42)c2ccccc2CCC3)cc1 (stereo not drawn),-20.3%
8,COCCOC(=O)c1[nH]c2c(c1C)C(=O)CC(c1ccc(N(C)C)cc1)C2 (stereo not drawn),-10.9%
9,COc1ccccc1N1CCN(CC(=O)Nc2cc(C)nn2-c2nc(C)cc(C)n2)CC1,52.4% (active)
10,CCCCCCNC(=O)c1c(O)c2ccccc2[nH]c1=O,4.2%
11,O=C(CC1c2ccccc2Oc2ccccc21)NCc1ccco1,-3.4%
12,C=CCn1c(SCC(=O)NCCOC)nc2scc(-c3ccco3)c2c1=O,-6.7%
13,O=C(Nc1c(F)cc(F)cc1Br)c1cc(-c2ccco2)on1,58.5% (active)
14,O=C(c1cc(-c2cccs2)on1)N1CCN(c2ccccc2)CC1,51.3% (active)
15,Oc1ccccc1-c1cc(C(F)(F)C(F)F)[nH]n1,-15.5%
16,O=C(Nc1ccc(N2CCN(C(=O)c3ccco3)CC2)c(Cl)c1)c1cccs1,16.9%
17,CCOc1ccc(-c2[nH]ncc2-c2ccc(OC)c(OC)c2)c(O)c1,53.7% (active)
18,COc1cccc(C(=O)Nc2ccc(-c3nc4ccccc4o3)c(O)c2)c1,15.3%
19,Cc1ccc(C)c(N2CCN(C(=O)C3CCN(c4nc(C)cc(C)n4)CC3)CC2)c1,11.3%
20,C(=C\CSc1nnnn1-c1ccccc1)/CSc1nnnn1-c1ccccc1,-4.4%
21,CC(C)C(=O)Nc1ccc(NC(=O)c2cccc(F)c2)cn1,-7.5%
22,COC(=O)c1ccc(CSc2ncnc3c2nnn3-c2ccc(OC)cc2)o1,-1%
23,CCc1c(C)nc2cc(-c3ccc(OC)c(OC)c3)nn2c1N1CCCC1,8.9%
24,FC(F)Oc1cccc2cccnc12,-5.8%
